Publication PMC11006913

What was measured:
Test in all cases: PBM; 200 nM protein, PBS
Conditions in all cases: dsDNA, one strand shown
HOXD13 [1] = target: HOXD13 (Homo sapiens, UniProt P35453 263-343, T313R)
HOXD13 [2] = target: HOXD13 (Homo sapiens, UniProt P35453 263-343)
HOXD13 [3] = target: HOXD13 (Homo sapiens, UniProt P35453 263-343, T313A)
Sequence of HOXD13 (Homo sapiens, UniProt P35453 263-343, T313A) (P35453 263-343 T313A): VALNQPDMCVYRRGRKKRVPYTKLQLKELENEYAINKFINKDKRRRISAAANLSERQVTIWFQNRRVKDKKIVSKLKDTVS

Sequence of HOXD13 (Homo sapiens, UniProt P35453 263-343, T313R) (P35453 263-343 T313R): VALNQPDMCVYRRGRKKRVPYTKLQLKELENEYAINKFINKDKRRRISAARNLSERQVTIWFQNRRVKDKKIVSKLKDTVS
Sequence of HOXD13 (Homo sapiens, UniProt P35453 263-343) (P35453 263-343): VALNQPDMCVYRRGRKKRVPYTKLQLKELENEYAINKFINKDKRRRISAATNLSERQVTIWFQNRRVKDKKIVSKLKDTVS

Sequence	binding signal (HOXD13 [1])	binding signal (HOXD13 [2])	binding signal (HOXD13 [3])
ACGGTCCC	9.51 upbm affinity estimate (log intensity, higher = more binding, comparable within an allelic series)	9.34 upbm affinity estimate (log intensity, higher = more binding, comparable within an allelic series)	9.69 upbm affinity estimate (log intensity, higher = more binding, comparable within an allelic series)
CACCGCCA	9.56 upbm affinity estimate (log intensity, higher = more binding, comparable within an allelic series)	9.65 upbm affinity estimate (log intensity, higher = more binding, comparable within an allelic series)	9.8 upbm affinity estimate (log intensity, higher = more binding, comparable within an allelic series)
GGAGCAAC	9.51 upbm affinity estimate (log intensity, higher = more binding, comparable within an allelic series)	9.53 upbm affinity estimate (log intensity, higher = more binding, comparable within an allelic series)	9.56 upbm affinity estimate (log intensity, higher = more binding, comparable within an allelic series)
GCCGGTGA	9.57 upbm affinity estimate (log intensity, higher = more binding, comparable within an allelic series)	9.7 upbm affinity estimate (log intensity, higher = more binding, comparable within an allelic series)	9.88 upbm affinity estimate (log intensity, higher = more binding, comparable within an allelic series)
CCCCTCGC	9.62 upbm affinity estimate (log intensity, higher = more binding, comparable within an allelic series)	9.63 upbm affinity estimate (log intensity, higher = more binding, comparable within an allelic series)	9.67 upbm affinity estimate (log intensity, higher = more binding, comparable within an allelic series)
TTGTAAAA	10.7 upbm affinity estimate (log intensity, higher = more binding, comparable within an allelic series)	11.8 upbm affinity estimate (log intensity, higher = more binding, comparable within an allelic series)	11.6 upbm affinity estimate (log intensity, higher = more binding, comparable within an allelic series)
GGGAGAAC	9.51 upbm affinity estimate (log intensity, higher = more binding, comparable within an allelic series)	9.63 upbm affinity estimate (log intensity, higher = more binding, comparable within an allelic series)	9.68 upbm affinity estimate (log intensity, higher = more binding, comparable within an allelic series)
GCCACGGA	9.56 upbm affinity estimate (log intensity, higher = more binding, comparable within an allelic series)	9.61 upbm affinity estimate (log intensity, higher = more binding, comparable within an allelic series)	9.69 upbm affinity estimate (log intensity, higher = more binding, comparable within an allelic series)
GAAGGCCC	9.62 upbm affinity estimate (log intensity, higher = more binding, comparable within an allelic series)	9.68 upbm affinity estimate (log intensity, higher = more binding, comparable within an allelic series)	9.79 upbm affinity estimate (log intensity, higher = more binding, comparable within an allelic series)
GTTTTATA	10.8 upbm affinity estimate (log intensity, higher = more binding, comparable within an allelic series)	11.8 upbm affinity estimate (log intensity, higher = more binding, comparable within an allelic series)	11.6 upbm affinity estimate (log intensity, higher = more binding, comparable within an allelic series)
CCAGTAAA	10.4 upbm affinity estimate (log intensity, higher = more binding, comparable within an allelic series)	11.5 upbm affinity estimate (log intensity, higher = more binding, comparable within an allelic series)	11.2 upbm affinity estimate (log intensity, higher = more binding, comparable within an allelic series)
CCTACCCC	9.51 upbm affinity estimate (log intensity, higher = more binding, comparable within an allelic series)	9.51 upbm affinity estimate (log intensity, higher = more binding, comparable within an allelic series)	9.59 upbm affinity estimate (log intensity, higher = more binding, comparable within an allelic series)
CTTTACGA	10.5 upbm affinity estimate (log intensity, higher = more binding, comparable within an allelic series)	11.8 upbm affinity estimate (log intensity, higher = more binding, comparable within an allelic series)	11.5 upbm affinity estimate (log intensity, higher = more binding, comparable within an allelic series)
CAGCGGGG	9.37 upbm affinity estimate (log intensity, higher = more binding, comparable within an allelic series)	9.58 upbm affinity estimate (log intensity, higher = more binding, comparable within an allelic series)	9.58 upbm affinity estimate (log intensity, higher = more binding, comparable within an allelic series)
ATATAAAC	10.8 upbm affinity estimate (log intensity, higher = more binding, comparable within an allelic series)	11.8 upbm affinity estimate (log intensity, higher = more binding, comparable within an allelic series)	11.5 upbm affinity estimate (log intensity, higher = more binding, comparable within an allelic series)
GGGCCGGA	9.43 upbm affinity estimate (log intensity, higher = more binding, comparable within an allelic series)	9.41 upbm affinity estimate (log intensity, higher = more binding, comparable within an allelic series)	9.47 upbm affinity estimate (log intensity, higher = more binding, comparable within an allelic series)
CGCAGCCC	9.49 upbm affinity estimate (log intensity, higher = more binding, comparable within an allelic series)	9.55 upbm affinity estimate (log intensity, higher = more binding, comparable within an allelic series)	9.57 upbm affinity estimate (log intensity, higher = more binding, comparable within an allelic series)
CCGCCCGG	9.44 upbm affinity estimate (log intensity, higher = more binding, comparable within an allelic series)	9.37 upbm affinity estimate (log intensity, higher = more binding, comparable within an allelic series)	9.62 upbm affinity estimate (log intensity, higher = more binding, comparable within an allelic series)
CGAAGGCG	9.52 upbm affinity estimate (log intensity, higher = more binding, comparable within an allelic series)	9.45 upbm affinity estimate (log intensity, higher = more binding, comparable within an allelic series)	9.53 upbm affinity estimate (log intensity, higher = more binding, comparable within an allelic series)
GCACCGGA	9.55 upbm affinity estimate (log intensity, higher = more binding, comparable within an allelic series)	9.43 upbm affinity estimate (log intensity, higher = more binding, comparable within an allelic series)	9.61 upbm affinity estimate (log intensity, higher = more binding, comparable within an allelic series)
GCTGCGCA	9.55 upbm affinity estimate (log intensity, higher = more binding, comparable within an allelic series)	9.53 upbm affinity estimate (log intensity, higher = more binding, comparable within an allelic series)	9.77 upbm affinity estimate (log intensity, higher = more binding, comparable within an allelic series)
CAATAATC	10.2 upbm affinity estimate (log intensity, higher = more binding, comparable within an allelic series)	11.2 upbm affinity estimate (log intensity, higher = more binding, comparable within an allelic series)	11.1 upbm affinity estimate (log intensity, higher = more binding, comparable within an allelic series)
CACCGGTG	9.69 upbm affinity estimate (log intensity, higher = more binding, comparable within an allelic series)	9.58 upbm affinity estimate (log intensity, higher = more binding, comparable within an allelic series)	9.72 upbm affinity estimate (log intensity, higher = more binding, comparable within an allelic series)
CCAGTCCG	9.56 upbm affinity estimate (log intensity, higher = more binding, comparable within an allelic series)	9.53 upbm affinity estimate (log intensity, higher = more binding, comparable within an allelic series)	9.68 upbm affinity estimate (log intensity, higher = more binding, comparable within an allelic series)
CTGGCCCC	9.44 upbm affinity estimate (log intensity, higher = more binding, comparable within an allelic series)	9.38 upbm affinity estimate (log intensity, higher = more binding, comparable within an allelic series)	9.45 upbm affinity estimate (log intensity, higher = more binding, comparable within an allelic series)
